Assay results published in PubChem BioAssay (NCI).
Compounds without any hit were thinned out: in the full panel of roughly 83,000, 20% have a hit.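 96-well plates, one dose, 48 hours. Percent growth reported; active if below 10.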 Activity calls are given as the source filed them.

These compounds were tested on DU-145 prostate (assay: NCI-60 one-dose screen, 48 h (100 = growth as untreated, 0 = no growth, -100 = all killed)). Conditions: 10 µM unless noted.

Structure (SMILES)	growth
Oc1ccccc1/C=N/Nc1nc2ccccc2s1	48% (inactive)
COc1cccc(OC(=O)c2ccccc2)c1OC(=O)c1ccccc1	87.7% (inactive)
COC(=O)c1ccc(C(=O)Nc2ccccc2N)cc1	80.2% (inactive)
CCSc1nnc2c3cc(Br)ccc3n(C)c2n1	119% (inactive)
N#CCCN1CCN(CCC#N)C1=S	110% (inactive)
COC(=O)/C=C1/CCC2C3CCC4=CC(=O)C(Br)CC4(C)C3C(=O)CC12C (centres undefined)	75% (inactive)
NC(=O)c1cc(Cl)ccc1NC(=O)COc1ccccc1	60.4% (inactive)
CN1CCN(CCCn2c3c(sc4ncccc43)c(=O)n3nnc(-c4ccccc4)c23)CC1	-18.2% (active)

These compounds were tested on K-562 leukemia in the same assay as above. Conditions: 10 µM unless noted.

Structure (SMILES)	growth
O=C1C(Cl)=C(NCCCN2CCOCC2)C(=O)c2ccccc21	60.3% (inactive)
COC(=O)c1cc(-c2ccc(C)cc2)n(C(=O)CSc2nc3sc(C(N)=O)c(C)c3c(=O)n2Cc2ccccc2)n1	101% (inactive)
COc1cccc(OC)c1OC(=O)c1ccccc1	105% (inactive)
Oc1ccc2ccccc2c1C1NN=C(c2ccccc2)S1 (centres undefined)	18.6% (inactive)
Clc1ccc(Nc2ccnc(N3CCN(c4ccnc5cc(Cl)ccc45)CC3)n2)cc1	15.7% (inactive)
Cc1ccc(S(=O)(=O)N(c2ccc(Cl)cc2)c2ccc(Br)cc2C(=O)O)cc1	107% (inactive)
CCN1CCN(C(=S)SCC(=O)Nc2nc3ccc(OC)cc3s2)CC1	91.8% (inactive)
Cn1c2ccccc2c2nn(Cc3ccccc3)c(=O)nc21	109% (inactive)
Clc1ccc2c(N3CCN(c4ccnc(NC5CCCCC5)n4)CC3)ccnc2c1	7.08% (active)
Cn1c2ccccc2c2nn(C(=O)c3ccccc3)c(=O)nc21	112% (inactive)
COc1ccc(OC2=C(C#N)C(=N)N3c4ccccc4Sc4ccccc4C3N2)cc1 (centres undefined)	148% (inactive)
NC(=S)N/N=C1\c2ccccc2-c2c(F)c(F)c(F)c(F)c21	9.46% (active)
NC(=O)c1cc(I)ccc1NC(=O)COc1ccc(Cl)cc1Cl	31.5% (inactive)
CCC12CCC3c4ccc(O)cc4CCC3C1CC(O)C2O (centres undefined)	23.7% (inactive)
O=C1NC(=O)C(CSc2ccccc2)(c2ccccc2)N1 (centres undefined)	104% (inactive)
C=C(C)COC(=O)c1ccccc1C(=O)OCC1(C)CO1 (centres undefined)	110% (inactive)
COc1ccc(NC(=O)COc2ccccc2)c(C(N)=O)c1	9.36% (active)
O=c1nc(NO)[nH]c(=O)n1Cc1ccc(F)cc1	98.1% (inactive)
NC(=O)c1cc(I)ccc1NC(=O)COc1ccccc1	8.23% (active)
O=C(Nc1ccccc1O)c1ccc(NS(=O)(=O)c2cccc3cccnc23)cc1	23.8% (inactive)

Structure (SMILES)	growth
CC(=O)OC[C@H](O)[C@@]1(O)CC[C@H]2[C@@H]3CCC4=CC(=O)CC[C@]4(C)[C@H]3[C@@H](O)C[C@@]21C	89.5% (inactive)
COc1cc(NC(=O)COc2ccccc2)c(C(N)=O)cc1OC	7.84% (active)
COc1ccc(Nc2[nH]n(C3=Nc4ccccc4Sc4ccccc43)c(=O)c2C#N)cc1	51.9% (inactive)
COc1c(Cl)ccc2c(-c3nc4cc(Cl)c(F)cc4s3)cc(=O)oc12	64.9% (inactive)
Cn1c2ccc(Cl)cc2c2nn(C(=O)c3ccccc3)c(=O)nc21	110% (inactive)
CC(=O)Nc1ccc(S(=O)(=O)N/N=C\c2ccc(Cl)c(Cl)c2)cc1	116% (inactive)
COc1ccc(/C=C(\C#N)c2ccc(OC)cc2)cc1	20.1% (inactive)
CCCCNNC(=O)c1ccc(Br)cc1	29.9% (inactive)
CC(=O)c1cc(C)c(OC(=O)c2ccccc2)c(C)c1	85.7% (inactive)
Clc1nc(-c2ccccn2)nc2sc3c(c12)CCCCCC3	79.8% (inactive)
Cc1ccc(C(=O)Nc2ccccc2N)cc1	62.5% (inactive)
Oc1ccccc1/C=N/Nc1nc2ccccc2s1	41% (inactive)
COc1cccc(OC(=O)c2ccccc2)c1OC(=O)c1ccccc1	37.4% (inactive)
COC(=O)c1ccc(C(=O)Nc2ccccc2N)cc1	73.3% (inactive)
CCSc1nnc2c3cc(Br)ccc3n(C)c2n1	118% (inactive)
N#CCCN1CCN(CCC#N)C1=S	109% (inactive)
COC(=O)/C=C1/CCC2C3CCC4=CC(=O)C(Br)CC4(C)C3C(=O)CC12C (centres undefined)	48.9% (inactive)
NC(=O)c1cc(Cl)ccc1NC(=O)COc1ccccc1	18.1% (inactive)
CN1CCN(CCCn2c3c(sc4ncccc43)c(=O)n3nnc(-c4ccccc4)c23)CC1	1.27% (active)

The compounds below were run on MALME-3M melanoma in the same assay as above. Conditions: 10 µM unless noted.

Structure (SMILES)	growth
COc1cccc(OC)c1OC(=O)c1ccccc1	106% (inactive)
CCCCC/C=C\C/C=C/CCCCCCCCNC(=O)Nc1ccc([N+](=O)[O-])cc1	82.9% (inactive)
NC(=S)N/N=C1\c2ccccc2-c2c(F)c(F)c(F)c(F)c21	73.6% (inactive)
CCC12CCC3c4ccc(O)cc4CCC3C1CC(O)C2O (centres undefined)	70.1% (inactive)
O=c1nc(NO)[nH]c(=O)n1Cc1ccc(F)cc1	103% (inactive)
CC(=O)OC[C@H](O)[C@@]1(O)CC[C@H]2[C@@H]3CCC4=CC(=O)CC[C@]4(C)[C@H]3[C@@H](O)C[C@@]21C	95.8% (inactive)
Clc1nc(-c2ccccn2)nc2sc3c(c12)CCCCCC3	94.2% (inactive)
